# Measured values published in PubChem BioAssay AID686978 (National Center for Advancing Translational Sciences (NCATS), 2013).
# The campaign covered roughly 420,000 compounds. About 64,000 (15%) were called active. Inconclusive results (about 27%) are left out. Calls follow the shape of the dose curve; as a rule, active = well fitted inhibition curve with a large enough effect; inconclusive = small, poorly fitted or top-dose-only effect; inactive = flat fitted curve, though single readings scatter. Not all results are given here. A call without a number means that no potency is given here.
# Assay: qHTS for Inhibitors of human tyrosyl-DNA phosphodiesterase 1 (TDP1): qHTS in cells in absence of CPT; also: nearly all actives have a fitted effect of over 55% in size
# Conditions: DT40 Tdp1-/- hTDP1 cells, no CPT, ATP luminescence, 48 h; activity change, negative = growth inhibition: at 46.2 µM (top of the series)
# Procedure, shortened: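 Cells were dispensed at 400 per well, compounds added by pin tool, plates incubated ≥48 hr at 37 °C, then CellTiter-Glo added for 30 min at room temperature before luminescence reading. Line: DT40 Tdp1-/- complemented with hTDP1; camptothecin omitted.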
# Potency is read from the fitted curve at half-maximal effect.
row,SMILES,Potency
1,COc1ccc(N2CCN(C(=O)C3CCN(C(=O)c4ccccc4Cl)CC3)CC2)cc1,inactive
2,C#CCNc1ccc(C(=O)OCC)cc1,inactive
3,COC(=O)/C=C/C(=O)NCc1ccco1,inactive
4,CCCCN1C(=S)NC[C@@H]1C(C)CC (stereo partly drawn),inactive
5,COc1cccc(NC(=S)NCc2ccco2)c1,inactive
6,CCc1c(C)sc(NC(=O)OC)c1C(=O)N1CCOCC1,inactive
7,O=C(CNCCC1=CCCCC1)Nc1ccccc1N1CCCCCC1,23.1 µM (active)
8,NS(=O)(=O)c1ccc(CNC(=S)NC(=O)c2ccco2)cc1,inactive
9,CC(C)CCNC(=O)CCNS(=O)(=O)c1ccc(Cl)cc1,inactive
10,CCOc1cc(N2CCOCC2)c(OCC)cc1NC(=O)COc1cccc(Cl)c1,2.59 µM (active)
11,CC1Cc2ccccc2N1C1=CC(=O)CC(C)(C)C1 (stereo not drawn),inactive
12,Cc1ccc(S(=O)(=O)NCCC(=O)Nc2cccc(S(N)(=O)=O)c2)cc1C,inactive
13,COC(=O)c1ccccc1NC(=O)c1ccc(COc2ccccc2Cl)o1,inactive
14,Cc1ccc(C(=O)N/N=C/c2sc(=O)n(Cc3cccc(C(=O)O)c3)c2Cl)cc1,inactive
15,CCN(CC)c1ccc(NC(=O)CN2C(=O)c3cccnc3Oc3ccc(Cl)cc32)c(C)c1,13 µM (active)
16,O=C(C1CC(=O)N(C2CCCCC2)C1)N1CCN(c2ccccc2)CC1 (stereo not drawn),inactive
17,CCn1c(SCC(=O)NNC(=O)c2ccc(OC)cc2)nnc1C(C)C,20.6 µM (active)
18,CCOc1ccccc1NS(=O)(=O)c1c[nH]c(C(=O)OC)c1,inactive
19,CN1CCN(C2(CNC(=O)COc3ccc(C(C)(C)C)cc3)CCCCC2)CC1,18.4 µM (active)
20,COc1ccc(CNC(=O)CCC(=O)Nc2nnc(C(C)C)s2)cc1,inactive
21,CCC(C(=O)NC1CCCC1)N(C(=O)Cn1nnc(-c2ccc(C)o2)n1)c1ccc(OC)c(OC)c1 (stereo not drawn),inactive
22,CCOC(=O)c1ccccc1NC(=O)CSc1nc2ccccc2c(=O)[nH]1,inactive
23,COc1ccc(C)cc1NC(=O)CSc1nnc(CC(=O)Nc2ccccc2F)n1C,inactive
24,O=C(CN1CCC(NC(=O)C2CC2)CC1)Nc1ccccc1[N+](=O)[O-],inactive
25,CN(C)c1ccc2c(=O)[nH][nH]c(=O)c2c1,inactive
26,O=C(O)CSCC(=O)Nc1ccc(C(F)(F)F)cc1,inactive

row,SMILES,Potency
1,Cc1nn(CC(=O)Nc2ccc(C#N)cc2)c(C)c1[N+](=O)[O-],inactive
2,Cc1ccc(NC(=O)CSc2nnc(COc3ccccc3C)o2)cc1,inactive
3,CCCCn1nnnc1NCc1cc(OC)c(OC)c(OC)c1,inactive
4,CCOC(=O)c1sc(N)c(C#N)c1COC(=O)C1=COCCO1,inactive
5,Cc1ccsc1/C=N/NC(=O)Cc1cc(=O)[nH][nH]1,inactive
6,CS(=O)(=O)N(CC(=O)Nc1ccc(F)cc1)C1CCCCC1,inactive
7,CCOC(=O)CNC(=O)CSc1nnc(-c2cccc(OC)c2)n1CC,inactive
8,CC1Cc2ccccc2N1CC(=O)Nc1ccc2c(c1)OC(F)(F)O2 (stereo not drawn),inactive
9,CC(=O)NNc1cc(=O)c2c(=O)n(C)c(=O)n(C)c2[nH]1,inactive
10,O=C(N1CCCC1)C12CC3CC(C1)CC(C(=O)N1CCCC1)(C3)C2,inactive
11,Cc1cccc(NC(=O)CSc2nc3c(c(=O)[nH]2)CCC3)c1C,inactive
12,O=C(c1ccc(Cl)cc1)N1N=C(c2ccccn2)CC1(O)C(F)(F)F (stereo not drawn),14.6 µM (active)
13,CCOC(=O)c1ccc(NC(=O)CC2C(=O)N(c3cccc(OC)c3)C(=O)N2C2CCCCC2)cc1 (stereo not drawn),20.6 µM (active)
14,CC(=O)NC1CCN(CC(=O)Nc2nccs2)CC1,inactive
15,CCc1nc(SCC(=O)NNC(=O)c2ccc(C)cc2)c2ccccc2n1,inactive
16,O=C(c1csnn1)N1CCC[C@@]2(CCN(Cc3nccs3)C2)C1,inactive
17,COc1ccccc1-c1cc2nc(NCc3cccc(Cl)c3)ccn2n1,18.4 µM (active)
18,O=C(CSc1nnc(Cn2cnc3ccccc32)o1)c1ccccc1,10.3 µM (active)
19,Cn1c(C(=O)N2CCCC(C(=O)NCc3ccccc3)C2)cc2sccc21 (stereo not drawn),inactive
20,CCOc1ccc(C2C(C(=O)Nc3ccc(Cl)cc3)=C(C)Nc3nc(C(F)(F)F)nn32)cc1 (stereo not drawn),14.6 µM (active)
21,O=C1CC2(CCCC2)Oc2ccc(Cl)cc21,inactive
22,Cc1cc(=O)c2cc(C(=O)Nc3cccc(C)c3C)ccc2[nH]1,inactive
23,CCN(c1ccc2c(c1)OCO2)S(=O)(=O)c1cc(Br)cc2c1N(C(=O)C1CC1)CC2,25.9 µM (active)
24,CN(CC(=O)Nc1cccc(F)c1)C(=O)C1CSC2(C)CCC(=O)N12 (stereo not drawn),inactive
25,COCCn1cnc2c1c(=O)n(Cc1ccc(Br)cc1)c(=O)n2Cc1ccccc1,inactive
26,O=C(O)CC1=C(Nc2ccccc2)C(=O)N(c2ccccc2)C1c1ccc(Cl)cc1 (stereo not drawn),inactive

row,SMILES,Potency
1,CCn1c(CNC(=O)C23CC4CC(CC(C4)C2)C3)nnc1SCC(=O)Nc1ccc(OC)cc1,inactive
2,Cc1ccc(Oc2nc(-c3ccccn3)nc3ccccc23)cc1,18.4 µM (active)
3,O=C1CC[C@@H]2CC3(C[C@@H]4CCN1[C@H]24)Nc1cc([N+](=O)[O-])ccc1NC3=NC1CCCCC1 (stereo partly drawn),inactive
4,CCOc1cc(/C=N/n2cnnc2)c(Br)cc1O,inactive
5,O=S(=O)(Cc1nnnn1-c1ccccc1)c1ccccc1,inactive
6,CC1C(c2ccccc2)=[N+]([O-])C2(CCCC2)N1O (stereo not drawn),inactive
7,C=Cc1ccc(Cn2c(C(=O)OC)cc3sc(C)cc32)cc1,inactive
8,CCOC(=O)N1CCN(CC(=O)Nc2ccc(F)cc2)CC1,inactive
9,Cc1csc(Nc2ccc(Cl)cc2)[n+]1-c1ccc(Cl)cc1,25.9 µM (active)
10,CC(C)(O)C#Cc1ccc(C(=O)N2CCC(C(N)=O)(N3CCCCC3)CC2)cc1,inactive
11,CC(=O)c1ccc2c(c1)c1ccccc1n2CC(C)C,inactive
12,C=CCC(NCCCO)c1cccc(OC)c1OC (stereo not drawn),inactive
13,CC(=O)NCCc1ccc(S(=O)(=O)Nc2ccc(C)c(S(=O)(=O)N3CCOCC3)c2)cc1,inactive
14,CN(C)C(=O)c1ccc(-c2cncnc2NC2CCNCC2)cc1,inactive
15,O=C(Nc1cccc([N+](=O)[O-])c1)Nn1cnnc1,inactive
16,COc1cc(NS(=O)(=O)c2ccc(N=Cc3c(C)[nH]n(-c4ccccc4)c3=O)cc2)nc(OC)n1,inactive
17,CC(C)(C)NC(=O)C(=O)NCc1ccncc1,inactive
18,CCC(=O)c1cc2c(cc1NC(=O)c1cccs1)OCCO2,inactive
19,CC(C(=O)Nc1ccccc1-c1ccccc1)N1CCOCC1 (stereo not drawn),inactive
20,Cc1ccc(NC(=O)COC(=O)C2C3CC4OC(=O)C2C4C3)cc1Cl (stereo not drawn),inactive
21,COc1ccc(/C(O)=C2/C(=O)C(=O)N(CC3CCCO3)C2c2ccc(OC)c(OC)c2)cc1 (stereo not drawn),inactive
22,COc1ccc(-c2cc(C(F)(F)F)n3nc(-c4ccccc4)cc3n2)cc1OC,16.4 µM (active)
23,Cc1ccc(-c2nnc(SCC(=O)N/N=C/c3cccs3)n2-c2ccc(C)cc2)cc1,14.6 µM (active)
24,CC(=O)Nc1ccc(-c2ccnc3c2CC(C(=O)NC(C)C)O3)cc1 (stereo not drawn),inactive
25,O=C(CN1CCCC1)N1CCN(c2ccccc2)CC1,inactive
26,O=C(Nc1nnc([C@H]2C[C@H](O)[C@@H](CO)O2)s1)c1cccc(Cl)c1,inactive

row,SMILES,Potency
1,Cc1cc(C(=O)NCCc2ccc(Cl)cc2)c(C)o1,inactive
2,CCc1ccc(CCC(=O)Nc2ccc(S(N)(=O)=O)cc2)o1,inactive
3,COc1ccc(NC(=O)CN(C)C(=O)Cc2coc3cc(C)c(C)cc23)cc1,inactive
4,Cn1c(=O)[nH]c(=O)c2c1nc(Br)n2CCCCSc1nc2ccccc2o1,18.4 µM (active)
5,COc1cccc2c1OCC(CN1CCN(C3CCCCC3)C(CCO)C1)=C2 (stereo not drawn),inactive
6,c1ccc(CCn2nnnc2CN2CCN(C3CCCC3)CC2)cc1,inactive
7,COC(=O)c1cc2n(n1)CCCNC2=O,inactive
8,CCOC(=O)c1ccc(NC(=O)Cn2cnc3cc(C)c(C)cc32)cc1,0.517 µM (active)
9,CCCCOc1ccc(C(=O)NO)cc1,15.8 µM (active)
10,CCN(CC)c1cc(NC2CCCCC2)c2c3c(onc13)-c1ccccc1C2=O,18.4 µM (active)
11,CC(C)NC(=O)N1CCCC2(CCN(C(=O)c3cccn3C)CC2)C1,inactive
12,CCOC(=O)COc1cc(O)c2c(=O)cc(-c3ccccc3)oc2c1,inactive
13,CC1CN(C(=O)COC(=O)c2cccc(NS(=O)(=O)c3ccccc3)c2)CC(C)O1 (stereo not drawn),inactive
14,Cc1nn(C)c(Cl)c1CN1CCC(n2nccc2NC(=O)C2CCCC2)CC1,inactive
15,Cc1ccc(S(=O)(=O)N2CCCCC2)cc1NC(=O)CCNC(=O)c1ccccc1,inactive
16,O=c1[nH]n(-c2ccc([N+](=O)[O-])cc2)c(=O)c2ccccc12,inactive
17,CN(Cc1ccc2nsnc2c1)Cc1nc(Cc2cccc(F)c2)no1,inactive
18,COc1ccccc1N1CC(C(=O)Nc2ccc(S(=O)(=O)N3CCOCC3)cc2)CC1=O (stereo not drawn),inactive
19,O=C(c1ccc(N2CCCC2=O)cc1)N1CCN(c2ccc(C(F)(F)F)cc2[N+](=O)[O-])CC1,2.31 µM (active)
20,Cc1cccc(OCC(O)CN2CCN(CCN3C(=O)c4cccc5cccc(c45)C3=O)CC2)c1C (stereo not drawn),25.9 µM (active)
21,CN1CCC(N(C)S(=O)(=O)c2ccc(NC(=O)c3cccc(C#N)c3)cc2)CC1,inactive
22,Cc1ccccc1NC(=O)c1cc2c([nH]c1=O)CC(C)(C)CC2=O,inactive
23,Cc1nnc(SCC(=O)NCCOc2ccc(Cl)cc2)n1-c1ccccc1,inactive
24,COc1ccc(CN2CCOC2=O)cc1OC,inactive
25,NS(=O)(=O)c1cc(C(=O)OCC(=O)NNC(=O)c2ccccc2)ccc1Cl,inactive
